PINK1 expr mod = modulators of PINK1 expression | actives 0.2% (n = 410,000) | Potency, µM (highest dose often 76.6 µM), without a hit: at the highest dose activation (PINK1 increase), most hits filed as activators | PINK1 immunofluorescence, high-content cytometry, 24 h; active means well fitted activation curve with a large enough effect; inconclusive means small, poorly fitted or top-dose-only effect; cell line not stated here; further: % of control where 0% means no effect; nearly all actives have a fitted effect of over 65% in size
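PINK1 protein, normally rapidly degraded, was detected by immunofluorescence after 24 hour compound treatment of a stable cell line. Titration data (5 concentrations) came from laser-scanning cytometry, with CCCP-treated wells as controls.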
ClpP mod = qHTS Assay for Activators of ClpP; Potency, µM (highest dose often 57.5 µM), without a hit: top-dose activity change, negative = active; purified B. subtilis ClpP, FRET peptide cleavage, 20 min; ATP-dependent Clp protease proteolytic subunit (Bacillus subtilis (strain 168)), P80244; actives 1.9% (n = 340,000); active means well fitted falling curve with a large enough effect; inconclusive means small, poorly fitted or top-dose-only effect; inactive means no such curve, though single readings can be large or run the other way; further: the source files actives as falling curves though it sought activators and does not explain the sign; nearly all actives have a fitted effect of over 65% in size
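FRET quenching reversal measured ClpP activation: 10 microg/mL B. subtilis ClpP at pH 8 with the FRET-FV decapeptide, read at 430 nm after 320 nm excitation. The 20-min minus 0-min signal was scaled between DMSO/no-enzyme wells and ADEP (5.8 microM final).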
Gal4-VP16 FLuc = Gal4-VP16 reporter inhibition counter-screen; Drosophila S2 Gal4-VP16 UAS-luciferase, luminescence, 20 h; Potency, µM (series often up to 53.6 µM), without a hit: at the top dose activity, negative = inhibition, usual class: inhibitors; actives 3.5% (n = 310,000);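 further: Gal4-VP16 expression switched on by copper sulfate through the metallothionein promoter; on the % scale 0 is the no-effect control and ±100 the full control effect; nearly all actives have a fitted effect of over 50% in size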
Epigenetic reg = epigenetic control regulation, reporter derepression; murine LDR cells, GFP reporter derepression, 30 h; actives 0.2% (n = 280,000); Potency, µM (doses to about 53.9 µM), for the others: at the highest dose GFP activation, hits mostly activators; further: % of control where 0% means no effect; nearly all actives have a fitted effect of over 60% in size
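Murine LDR cells bearing a silenced CMV-driven GFP reporter were exposed to compound for 30 h at 37 C. After PBS washes, GFP-positive cells (20-120 um objects) counted by laser-scanning microplate cytometry.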
RORg inh = blocks mouse ROR gamma transcriptional activity. P51450. Drosophila S2 Gal4-RORgamma UAS-luciferase reporter, 20 h. Potency, µM (top dose mostly 53.6 µM), for inactives: at the top dose activity change, negative = inhibition, actives largely listed as inhibitors. actives 5.4% (n = 310,000); further: on the % scale 0 is the no-effect control and ±100 the full control effect; nearly all actives have a fitted effect of over 60% in size
Target sequence (P51450 whole entry, looked up, the tested form may be a part): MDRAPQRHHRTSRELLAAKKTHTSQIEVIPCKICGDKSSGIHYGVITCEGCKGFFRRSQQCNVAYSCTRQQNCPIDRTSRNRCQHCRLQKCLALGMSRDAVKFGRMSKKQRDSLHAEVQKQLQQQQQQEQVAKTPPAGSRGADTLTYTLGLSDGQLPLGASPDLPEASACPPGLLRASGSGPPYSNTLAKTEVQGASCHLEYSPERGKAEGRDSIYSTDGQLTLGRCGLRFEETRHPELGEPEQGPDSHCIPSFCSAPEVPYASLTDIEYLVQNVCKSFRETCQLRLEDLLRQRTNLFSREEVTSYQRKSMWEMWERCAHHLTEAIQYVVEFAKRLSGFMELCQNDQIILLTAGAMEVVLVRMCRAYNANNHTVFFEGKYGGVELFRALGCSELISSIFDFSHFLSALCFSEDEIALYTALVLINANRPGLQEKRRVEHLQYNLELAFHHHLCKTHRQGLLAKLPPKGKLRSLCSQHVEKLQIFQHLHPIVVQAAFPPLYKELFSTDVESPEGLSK
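Drosophila S2 cells stably expressing Gal4-DBD/mouse RORγ fusion under metallothionein promoter plus UAS-luciferase; compound 1 h, then 700 uM CuSO4 induction for 20 h at ambient temperature; inhibition read as reduced luminescence.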
Sfp inh = blocks B. subtilis Sfp PPTase activity | Q9F4F7 | AID 1490 | actives 3.5% (n = 310,000) | Biochemical Sfp PPTase activity, qHTS | Potency, µM, for inactives: largest response in the series, negative = inhibition, hits mostly inhibitors;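 further: the enzyme is Sfp with the accession as filed and its product quenches rhodamine fluorescence; 0% = enzyme reaction without inhibitor and -100% = no enzyme wells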
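Fluorescence-quenching assay: 15 nM Sfp-PPTase preincubated 15 min at room temperature with compound, then 5 uM rhodamine-CoA and 12.5 uM BHQ-2-labelled YbbR peptide added. Fluorescence (ex 525/em 598 nm) read at start and after 30 min; difference gives rate.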
* = called active by the depositor; ? = inconclusive; . = no result given; [ ] = another dose, or the depositor's remark. The list is not random: actives were taken first. Their share in the collection is about 8.1%. Unless noted, the call rests on the fitted dose curve; in most records, active means well fitted curve in the direction sought with a large enough effect; inconclusive means small, poorly fitted or top-dose-only effect, or another doubt; inactive means no such curve, though single readings can be large; an effect the other way counts as inactive or inconclusive. Potency means the concentration at half of the fitted maximal effect.

SMILES | PINK1 expr mod | ClpP mod | Gal4-VP16 FLuc | Epigenetic reg | RORg inh | Sfp inh
Cc1ccc(SCCNC(=O)CN(c2ccccc2)S(=O)(=O)N(C)C)cc1 | 0% | 0% | . | -1% | . | .
CO[C@H]1[C@H](NC(=O)c2ccco2)c2ccccc2C12CCN(Cc1cnc(N(C)C)s1)CC2 | 1% | . | . | . | . | .
Cc1ccn2c(NC3CCCC3)c(-c3ccsc3)nc2c1 | -2% | . | 1% | -3% | 11µM* | 0%
N#C/C(=C/c1ccc(N2CCCCC2)o1)C(=O)Nc1ccc(Cl)cc1 | 13µM* | 4% | -12% | 0.63µM* | -10% | 5%
c1cc2c(cc1CN1CCN(C3CCCCCC3)CC1)OCO2 | -2% | 0% | 2% | . | 0% | 56µM*
COc1ccc(C(=S)N2CCN(c3cccc(Cl)c3)CC2)c(OC)c1 | 0% | . | -12% | 1% | -34% | 18µM*
CCC1NC(=S)NC(C)=C1C(=O)c1ccccc1 (stereo unspecified) | 1% | -3% | -21% | -3% | 10µM* | 10%
Cc1cccc(N2CCN(C(=O)CS(=O)(=O)c3cccc4nsnc34)CC2C)c1 (stereo unspecified) | -4% | 1% | . | 0% | . | .
COCC(=O)Nc1ncc(S(=O)(=O)c2ccc([N+](=O)[O-])cc2)s1 | 0% | -1% | 8% | 1% | -34% | 8%
COc1ccc(C2(CNC(=O)c3cc(OC)c(OC)c(OC)c3)CCCC2)cc1OC | 1% | . | . | . | . | .
COc1ccc(NC(=O)CCSc2nc(-c3ccc(OC)cc3)cc(C(F)(F)F)n2)cc1 | 4% | -13% | . | -1% | . | .
Oc1ccc2ccccc2c1N=Nc1ccccc1F | 0% | ? | -5% | 0% | -17% | 4%
COc1cc(C(=O)NC(=S)Nc2ccc([N+](=O)[O-])cc2C)cc(OC)c1OC | 13% | 2% | ? | 1% | ? | ?
COc1cccc(/C=N/NC(=O)c2ccc(-c3ccccc3)cc2)c1O | 0% | -2% | 3.2µM* | 8% | 0.71µM* | 10%
S=C(NCc1ccccc1)NCc1ccco1 | 0% | -4% | ? | . | 11µM* | -6%
COc1ccc(C2/C=C\CN(CC3CCCCC3)C(Cc3ccccc3)C(=O)N2Cc2ccc(F)cc2)cc1 (stereo unspecified) | . | . | 4% | . | 15% | 12%
Cc1nc(SC(C(N)=O)c2ccccc2)c(C#N)c(C)c1C (stereo unspecified) | 8% | 45% | 13% | -1% | -1% | 0%
Oc1cc2c(cc1C(c1ccc(Br)cc1)N1CCCC1)OCO2 (stereo unspecified) | 0% | . | 8% | -3% | -3% | 18µM*
COc1ccccc1/C(C)=N/NC(=S)NCc1ccccc1 | 5% | . | 7.1µM* | 0% | 3.2µM* | 16%
COC(=O)[C@@H]1C=C[C@H](C)[C@H](CCOc2ccccc2)O1 | . | . | -1% | 0% | -19% | 18%
CN(Cc1ccccc1)c1nc(CN2CCOCC2)nc2scc(-c3ccccc3)c12 | -1% | -3% | ? | 3% | 10µM* | -28%
CCCCCc1cc(=O)oc2c(C(CCN3CCCC(C)C3)c3ccc(OC)cc3)c(OC)cc(OC)c12 (stereo unspecified) | -1% | ? | 2% | 1% | 3% | 25µM*
COc1ccc(/C=C2/SC(=S)N(CCCC(=O)Nc3cccc(O)c3)C2=O)cc1 | 15% | . | 2.5µM* | . | 0.32µM* | 0%
CCOC(=O)c1c(-c2ccccc2)nc2cc(C)ccn12 | 2%[38.3 µM] | -23% | -8% | -2% | 13µM* | -6%
Cc1ccc(-c2nc(-c3ccccc3)no2)c(Cl)c1 | 28% | -9% | 7.1µM* | 2% | 10µM* | ?
O=C(NC(=S)Nc1ccc(S(=O)(=O)N2CCCC2)cc1)c1cccs1 | 0% | -8% | 13µM* | 3% | 4.5µM* | ?
Cc1cccc(OCC(=O)N/N=C/C=C/c2ccco2)c1 | 2% | 0% | ? | ? | ? | ?
CCC(C)c1ccc(NC(=S)NCc2cccnc2)cc1 (stereo unspecified) | -1% | -1% | 22µM* | -1% | ? | 1%
S=c1[nH]nc(-c2cccnc2)n1/N=C/C=C/c1ccco1 | 0% | 1% | -1% | 3% | -37% | 16µM*
